High-throughput results deposited in PubChem BioAssay by National Center for Advancing Translational Sciences (NCATS).
Imprint erasure: qHTS Assay for Compounds that Induce Erasure of Genomic Imprints; mouse ES Peg3-LacZ reporter, beta-gal luminescence, 40 h; Potency, µM (doses to about 60.7 µM), hits mostly activators; hit rate 0.02% among 110,000; AID 1948, 2009
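Gelatin-coated wells received 300 freshly trypsinized female ES cells with a Peg3LacZ-Neo reporter on the maternal allele, then incubated 40 hours at 37C. BetaGlo was added for 5 minutes at room temperature before a single luminescence read.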
p53ts 39C tox: qHTS Screen for Compounds that Selectively Target Cancer Cells with p53 Mutations: Cytotoxicity of p53ts Cells at the Nonpermissive Temperature; H1299-p53A138V viability at 39C, ATP luminescence, 24 h; Potency, µM (top dose mostly 46.1 µM), actives largely listed as cytotoxic; hit rate 1.5% among 130,000; further: nearly all actives have a fitted effect of over 55% in size
IkB sig inh: IkB Signaling | ABC-DLBCL IkBa-CBG/CBR dual luciferase ratio, 4 h; response scale: scaled: untreated 0%, proteasome inhibitor 100% | Potency, µM (doses to about 57.1 µM) | hit rate 0.04% among 110,000; active means well fitted curve in the direction sought with a large enough effect in the signal ratio, not every such curve was filed as active; inconclusive means small, poorly fitted or top-dose-only effect, or a change in a side signal; the % refers to the signal ratio;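 further: the direction sought is a rising ratio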
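In this assay, an IκBα–CBG68 fusion accumulates when IKK-driven degradation is blocked; native CBR normalizes for cell number. OCI-Ly3 cells were treated 4 h with compound and doxycycline, then green and red light read after Chroma-Glo addition.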
p53ts 32C tox: qHTS Screen for Compounds that Selectively Target Cancer Cells with p53 Mutations: Cytotoxicity of p53ts Cells at the Permissive Temperature; H1299-p53A138V at 32C, ATP luminescence viability, 24 h; Potency, µM (top dose mostly 46.1 µM), hits mostly cytotoxic; hit rate 0.93% among 130,000; AID 924, 2007; further: nearly all actives have a fitted effect of over 55% in size
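H1299-p53 A138V cells (temperature-sensitive p53) exposed 24 h to up to 46 uM compound at 32C, where p53 is wild-type in conformation. Viability read as ATP luminescence and normalised to DMSO and 100 uM tamoxifen. AC50 fitted with the Hill equation.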
Each line names hits and unclear results; the compound was inactive in the other large screens. Sampled rows, rich in hits. Any-hit rate of the full collection: about 1.7%. Unless noted, the call rests on the fitted dose curve; in most records, active means well fitted curve in the direction sought with a large enough effect; inconclusive means small, poorly fitted or top-dose-only effect, or another doubt; inactive means no such curve, though single readings can be large; an effect the other way counts as inactive or inconclusive.

CCS(=O)(=O)c1ncc(Cl)c(C(=O)NCc2ccccc2)n1	p53ts 39C tox 12.6µM, IkB sig inh inconclusive, p53ts 32C tox inconclusive
CCCOc1ccc(C(=O)Nc2cc(-c3nc4ccccc4[nH]3)ccc2C)cc1	none
Cc1cccc(N2CCN(C(=O)c3ccc4c(c3)N(Cc3ccccc3)C(=O)c3ccccc3S4(=O)=O)CC2C)c1 (centres undefined)	none
COc1ccc(CC(=O)Nc2sc3c(c2C(=O)Nc2cccc(Cl)c2)CCCCC3)cc1	IkB sig inh inconclusive
Cc1ccc(-n2ncc3c(N4CCN(Cc5ccccc5)CC4)ncnc32)cc1C	p53ts 39C tox 31.6µM, IkB sig inh inconclusive, p53ts 32C tox 20µM
CCN(CC)S(=O)(=O)c1cc(C(=O)Nc2ccccc2C(=O)O)ccc1OC	p53ts 39C tox inconclusive, p53ts 32C tox 13µM
CCOC(=O)C1CCCN(c2ncnc3c2cnn3-c2cccc(C)c2)C1 (centres undefined)	none
Cc1ccc(S(=O)(=O)c2nc(-c3ccc(F)cc3)oc2N2CCN(c3ccccc3)CC2)cc1	none
CCS(=O)(=O)c1oc(-c2ccc(F)cc2)nc1S(=O)(=O)c1ccccc1	p53ts 39C tox 2.5µM, IkB sig inh inconclusive, p53ts 32C tox inconclusive
CC(C)c1ccc(S(=O)(=O)/N=C2/C=C(Sc3ncn[nH]3)C(=O)c3ccccc32)cc1	p53ts 39C tox 8.91µM (no result: Imprint erasure, IkB sig inh, p53ts 32C tox)
CS(=O)(=O)c1ncc(Cl)c(C(=O)N(Cc2ccc(Cl)cc2)Cc2ccco2)n1	p53ts 39C tox 3.16µM, IkB sig inh inconclusive, p53ts 32C tox 28.2µM
O=C(Nc1ccc(N2CCOCC2)c(Cl)c1)c1ccco1	p53ts 39C tox 15.8µM, p53ts 32C tox 12.6µM
Cc1ccc2scc(N3CCCCC3C)c(=O)c2c1 (centres undefined)	p53ts 39C tox 6.31µM, p53ts 32C tox 10µM
O=C(O)c1cc2c(cc1S(=O)(=O)O)[C@H]1[C@@H](C3[C@H]2[C@@]2(Cl)C(Cl)=C(Cl)C3(Cl)C2(Cl)Cl)[C@]2(Cl)C(Cl)=C(Cl)C1(Cl)C2(Cl)Cl (some centres undefined)	none (no result: p53ts 39C tox, IkB sig inh, p53ts 32C tox)
CCCCS(=O)(=O)c1oc(-c2ccc(F)cc2)nc1S(=O)(=O)c1ccc(C)cc1	p53ts 39C tox 4µM, IkB sig inh inconclusive, p53ts 32C tox 13µM
Cc1ccc(N=c2oc3cc(O)ccc3cc2C(N)=O)cc1	p53ts 39C tox 7.9µM, IkB sig inh inconclusive, p53ts 32C tox inconclusive
CCc1ccc2oc(C(=O)Nc3cc(Cl)ccc3OC)cc(=O)c2c1	none
Cc1ccc(C(=O)Nc2ccccc2C(=O)O)cc1S(=O)(=O)N1CCCCCC1	p53ts 39C tox 4µM, IkB sig inh inconclusive, p53ts 32C tox 7.9µM
Cc1ccc(C(=O)Nc2cccc(C(=O)O)c2)cc1S(=O)(=O)N1CCCC1	p53ts 39C tox 6.3µM, p53ts 32C tox 13µM
Cc1cccc(-n2ncc3c(N4CCCC(C)C4)ncnc32)c1 (centres undefined)	p53ts 39C tox 2.51µM, IkB sig inh inconclusive, p53ts 32C tox 3.98µM
COc1cccc(NC(=O)c2nnn(Cc3cccc(C(F)(F)F)c3)c2N)c1	none
CCOC(=O)c1ccc(NC(=O)c2ccc(C)c(S(=O)(=O)N3CCOCC3)c2)cc1	p53ts 39C tox inconclusive, IkB sig inh inconclusive, p53ts 32C tox 16µM
CC(C)CC(=O)Nc1c(C(=O)N2CCN(c3ccccc3)CC2)oc2ccccc12	IkB sig inh inconclusive
Cc1ccc2scc(N3CCCCC3)c(=O)c2c1	p53ts 39C tox 15.8µM, p53ts 32C tox 12.6µM
Cc1cccc(-n2ncc3c(N4CCCCCC4)ncnc32)c1	p53ts 39C tox 3.98µM, IkB sig inh inconclusive, p53ts 32C tox inconclusive
CCOc1ccc(NC(=O)c2cc(C)nc3c2c(C)nn3-c2cccc(F)c2)cc1	none
Cc1cc(-c2ccc(N=Nc3ccc4c(S(=O)(=O)O)cc(S(=O)(=O)O)c(N)c4c3O)c(C)c2)ccc1N=Nc1ccc2c(S(=O)(=O)O)cc(S(=O)(=O)O)c(N)c2c1O	p53ts 39C tox 15.8µM, IkB sig inh inconclusive, p53ts 32C tox 12.6µM
CCCCS(=O)(=O)c1oc(-c2cccs2)nc1S(=O)(=O)c1ccc(F)cc1	p53ts 39C tox 3.2µM, IkB sig inh inconclusive, p53ts 32C tox 20µM
CCN(Cc1ccccc1)S(=O)(=O)c1cc(C(=O)NCC2CCCCC2)ccc1OC	none (no result: Imprint erasure, IkB sig inh, p53ts 32C tox)
CCNS(=O)(=O)c1ccc(C)cc1	none
CCCCCS(=O)(=O)c1oc(-c2cccs2)nc1S(=O)(=O)c1ccc(C)cc1	p53ts 39C tox 3.2µM, IkB sig inh inconclusive, p53ts 32C tox inconclusive
COc1ccc(N(Cc2ccccc2)C(=O)c2nc(S(C)(=O)=O)ncc2Cl)cc1	p53ts 39C tox 3.98µM, IkB sig inh inconclusive, p53ts 32C tox 7.94µM
